Measured values taken from PubChem BioAssay (NCI).
About 83,000 compounds went through this panel and 20% of them were active in at least one assay; those are over-represented in the sample as a whole.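 Cells were grown in 96-well plates and exposed to the test compound at a single concentration for 48 hours; results are reported as percent growth, with values below 10 considered active.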 Unmarked numbers belong to inactive results. The source made the active and inactive calls.

test system: ACHN renal; test: NCI-60 one-dose screen, 48 h (100 = growth as untreated, 0 = no growth, -100 = all killed); settings: 10 µM unless noted
Description: Growth inhibition of the ACHN human tumor cell line is measured as a screen for anti-cancer activity. Cells are grown in 96 well plates and exposed to the test compound for 48 hours. Compounds are tested at a single concentration, which is 10^-5 M for most compounds. The reported endpoint is percent growth (GI% or GIPRCNT), where numbers from 0 - 100% represent growth inhibition, and numbers from -100% - 0 represent cell death. For example, a value of 40 represents 60% growth inhibition. A value of 0 means no net growth occurred over the course of the experiment. A value of -40 indicates 40% of cells at the beginning of the experiment died by the end of the experiment. A value of -100 means all cells are dead at the end of the experiment.
NCI-60 Human Tumor Cell Lines Screen was performed using the standard one-dose NCI protocol, which is described in more detail at https://dtp.cancer.gov/discovery_development/nci-60/default.htm.
Compounds with GIPRCNT values below 10 were considered active. Activity score was based on GIPRCNT using the following formula: […]
Score is 0 for GIPRCNT values of 100 or above, 50 for GIPRCNT values of 0, and 100 for GIPRCNT values of -100.

Row | Compound | growth
1 | C[Si](C)(C)C(c1ccccc1)c1ccccc1 | 93.1%
2 | CCCCc1nc(Cl)c(C2CC(c3ccc(S(N)(=O)=O)cc3)=NN2c2cc(Cl)cc(Cl)c2)[nH]1 (stereo not given) | 59.7%
3 | COc1cc(/C=C2\CN(C(=O)OC(C)(C)C)C/C(=C\c3ccc(O)c(OC)c3)C2=O)ccc1O | 100%
4 | CCSc1cnnc2ccccc12 | 95.1%
5 | CCC1N=C(N)N=C(N)N1c1ccc(Cl)cc1 (stereo not given) | 108%
6 | Cc1csc(N/N=C/c2ccncc2)n1 | 103%
7 | Clc1ccccc1CNc1c2ccccc2nc2ccccc12 | 12.2%
8 | CCN1C(=O)N(CC)C2C1NC(=O)N2/N=C/C=C/c1ccccc1 (stereo not given) | 48.1%
9 | COc1cc(C2CC(c3ccc(Cl)cc3)=NN2C(C)=O)ccc1Oc1ccnc2cc(Cl)ccc12 (stereo not given) | 18.8%
10 | O=C(NCCN1CCCCC1)n1cc(-c2ccncc2)c(-c2ccc(Cl)c(O)c2)n1 | 57.4%
11 | NS(=O)(=O)c1ccc(CCn2c(SCC(=O)N/N=C/c3cc4ccccc4[nH]3)nc3ccccc3c2=O)cc1 | 93.9%
12 | CCOC(=O)Cc1cc(Br)c(OCc2ccccc2)c(Br)c1 | 92%
13 | COc1ccc(-c2conc2-n2nc(-c3ccccc3)nc2-c2ccccc2)cc1 | 97.2%
14 | COc1ccc(-n2c(COc3ccc(F)cc3)n[nH]c2=S)cc1 | 99.7%
15 | CCN1C(=O)C(C)C=C(C)C=C1C (stereo not given) | 102%
16 | O=C(CSc1nc2c(n1Nc1ccccc1)-c1ccccc1SC2)Nc1nccs1 | 95.2%
17 | COC(=O)[C@@H](Cc1c[nH]c2ccccc12)NC(=O)/C=C/c1ccccc1 | 39.2%
18 | Oc1c(C(Nc2cccc3ccccc23)c2ccccc2)ccc2cccnc12 (stereo not given) | 22.1%
19 | CCCCCCCCCCCCNC(=O)N[C@H](C(=O)N[C@H]1/C=C/CCNC(=O)/C=C/[C@H](C)NC1=O)C(C)C | 16.6%
20 | Cn1c(-c2ccccc2)cc(=O)n1-c1ccccc1 | 109%

Row | Compound | growth
21 | CCCCCCCCCCCCCCCC1=NCCN1 | 71.2%
22 | S=C(S)Oc1cccc2cccnc12 | 96.2%
23 | CCCCOc1nc2ccc(C)cc2cc1/C=C/C(=O)/C=C(O)/C=C/c1cc2cc(C)ccc2nc1OCCCC | 102%
24 | O=[N+]([O-])c1ccc(N/N=C/c2ccccc2O)nc1 | 27.3%
25 | CCCCCCCCCCCC1=NC(C)(C)CN1CCO | 78.2%
26 | COC(=O)C(Br)(C(=O)OC)C(Br)C(Br)C(Br)c1ccccc1 (stereo not given) | -70% (active)
27 | CCOC(=O)c1cc(C(=O)OCC)c(C)nc1C | 112%
28 | N/N=C(\C(=N\N)c1ccccc1)c1ccccc1 | 104%
29 | CC(C)(CCc1ccccn1)C(=O)CCCc1ccccn1 | 97.4%
30 | Cc1ccccc1C1CC(=O)c2ccccc2C1C (stereo not given) | 108%
31 | COc1nccc2c(Sc3ccccc3)nc(N)nc12 | 108%
32 | CCOC(=O)C1=C(C(=O)OCC)N(c2cc(OC)c(OC)c(OC)c2)C(N)=C(C#N)C1c1cc(=O)[nH]c2ccccc12 (stereo not given) | 97.6%
33 | O=C(CC(=O)c1ccccc1F)Nc1ccc([N+](=O)[O-])cc1 | 100%
34 | N/C(=C\C(=O)n1nc(-c2ccccc2)cc1N)c1ccccc1 | 63.7%
35 | CC(C)[C@@]12C[C@@H](OC(=O)C3CO3)[C@@](C)(O1)[C@@H]1CC[C@@H](C)[C@H]1[C@@H]2OC(=O)/C=C/c1ccccc1 (stereo not given in full) | 5.97% (active)
36 | COc1ccccc1CNCCCN1C(=O)c2ccc3c4c(ccc(c24)C1=O)C(=O)N(CCCCNCCCN)C3=O | 28.1%
37 | CCNC(=O)c1ccc2c(c1)nc(-c1ccc(Cl)cc1)n2-c1cc(C(C)(C)C)[nH]n1 | 52%
38 | CCCCCCCCCCCCCC | 111%
39 | c1ccc(CCn2cccc2)nc1 | 104%
40 | O=P(O)(O)C(O)(Cc1cccnc1)P(=O)(O)O | 100%
